# High-throughput results from PubChem BioAssay.
# Most compounds without a hit are left out; they make up all but 12% or so of the library.
# BAZ2B inh: blocks human BAZ2B; hit rate 4.4% among 360,000; Q9UIF8; AlphaScreen BAZ2B-H3K14Ac peptide displacement; Potency, µM (titrated, usually from 114 µM), without a hit: at the top dose activity change, negative = inhibition, hits mostly inhibitors; AID 504333; further: on the % scale 0 is the no-effect control and ±100 the full control effect; nearly all actives have a fitted effect of over 60% in size
#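 AlphaScreen displacement: compounds (up to 110uM) incubated 30 min at room temperature with a preformed 50 nM BAZ2B/50 nM biotinylated H3K14Ac peptide complex in PBS pH 7.4 with Tween-20. Donor and acceptor beads at 10 ug/mL final added, 20 min light-protected before reading.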
# HP1b binding inh: blocks HP1-beta chromodomain binding to methylated histone tails. P83916. AlphaScreen HP1-beta / biotin-H3K9me3 peptide binding. Potency, µM (titrated, usually from 114 µM), for inactives: at the highest dose activity change, negative = inhibition, actives largely listed as inhibitors. hit rate 0.56% among 390,000; further: nearly all actives have a fitted effect of over 70% in size
# Target sequence (P83916 whole entry, looked up): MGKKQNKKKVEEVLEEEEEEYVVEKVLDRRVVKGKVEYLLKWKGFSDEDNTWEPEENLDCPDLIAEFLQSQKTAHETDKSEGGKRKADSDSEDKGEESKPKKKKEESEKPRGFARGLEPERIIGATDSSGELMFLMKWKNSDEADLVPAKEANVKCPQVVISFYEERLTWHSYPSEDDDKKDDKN
#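 AlphaScreen: HP1-beta (50 nM) preformed 30 min with biotin-H3(1-18)K9me3 peptide (50 nM) in PBS pH 7.4, 0.01% Tween-20. Compound added for 30 min at RT, then streptavidin donor/nickel chelate acceptor beads (10 ug/mL) for 30 min.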
# L3MBTL1 block: L3MBTL1 (human) inhibition; Q9Y468; AlphaScreen L3MBTL1–H3K9me1 peptide binding; Potency, µM (series often up to 57.1 µM), inactives show top-dose activity, negative = inhibition, actives largely listed as inhibitors; hit rate 0.66% among 230,000; AID 485360; further: on the % scale 0 is the no-effect control and ±100 the full control effect; nearly all actives have a fitted effect of over 60% in size
#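 L3MBTL1 50 nM + b-AHA-H3(1-15)K9me1 75 nM, 30 min RT; compound added, 30 min RT; streptavidin donor/Ni-chelate acceptor beads 10 ug/mL each final, 30 min RT dark; AlphaScreen read.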
# JMJD2A Tudor inh: blocks the human JMJD2A Tudor domain; O75164; AlphaScreen JMJD2A-Tudor / H3K4me3 peptide binding; Potency, µM (highest dose often 114 µM), for the others: at the highest dose activity change, negative = inhibition, usual class: inhibitors; hit rate 4.4% among 390,000; AID 504339; further: on the % scale 0 is the no-effect control and ±100 the full control effect; nearly all actives have a fitted effect of over 50% in size
# G9a inh: inhibitors of human histone lysine methyltransferase G9a; Q96KQ7; G9a H3K9 monomethylation, AlphaScreen, 2 h; Potency, µM (doses to about 102 µM), for the others: at the top dose activity, negative = inhibition, hits mostly inhibitors; hit rate 8.8% among 350,000; further: on the % scale 0 is the no-effect control and ±100 the full control effect; nearly all actives have a fitted effect of over 75% in size
# Target sequence (Q96KQ7 913-1193 limits assumed): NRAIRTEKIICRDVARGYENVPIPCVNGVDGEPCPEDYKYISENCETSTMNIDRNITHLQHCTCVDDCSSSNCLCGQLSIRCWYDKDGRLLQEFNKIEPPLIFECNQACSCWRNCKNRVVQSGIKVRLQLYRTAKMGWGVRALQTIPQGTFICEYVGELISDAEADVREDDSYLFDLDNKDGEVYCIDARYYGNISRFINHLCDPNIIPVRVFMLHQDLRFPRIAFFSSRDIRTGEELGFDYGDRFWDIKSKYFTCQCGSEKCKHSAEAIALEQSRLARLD
#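 Quantitative HTS format: methyltransferase activity on a biotin-tagged H3K9 peptide is measured by AlphaScreen, using a rabbit anti-monomethyl-H3K9 antibody with streptavidin donor and anti-IgG acceptor beads. Final levels are 20 nM enzyme, 500 nM peptide, 20 uM SAM; 2 h RT.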
# Sfp inh: inhibitors of Bacillus subtilis Sfp phosphopantetheinyl transferase | hit rate 3.5% among 310,000 | AID 1490 | Q9F4F7 | Potency, µM, without a hit: largest response in the series, negative = inhibition, hits mostly inhibitors | Biochemical Sfp PPTase activity, qHTS;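 further: the enzyme is Sfp with the accession as filed and its product quenches rhodamine fluorescence; 0% = enzyme reaction without inhibitor and -100% = no enzyme wells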
#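 Sfp 15 nM + cpd, 15 min RT; start w/ rhodamine-CoA 5 uM, BHQ-2-YbbR 12.5 uM (final); 50 mM Hepes pH 7.6, 10 mM MgCl2, 0.01% NP-40, 0.01% BSA; read 525/598 nm at 0 and 30 min.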
# An asterisk follows results filed as active; ? = inconclusive; nt = not tested or not shown; ! = not confirmed by another sample; [ ] = dose if it differs, or a comment. The call rests on the fitted dose curve; in most records, active means well fitted curve in the direction sought with a large enough effect; inconclusive means small, poorly fitted or top-dose-only effect, or another doubt; inactive means no such curve, though single readings can be large; an effect the other way counts as inactive or inconclusive. Potency means the concentration at half of the fitted maximal effect.
SMILES,BAZ2B inh,HP1b binding inh,L3MBTL1 block,JMJD2A Tudor inh,G9a inh,Sfp inh
CCCC(=O)Nc1nc(C)c(-c2csc(Nc3ccc(Cl)cc3)n2)s1,28µM*,?,-7%,?,38%[0.501 µM],-10%
Nc1c(C(=O)NC2CCCC2)c2nc3ccccc3nc2n1N,12%,26%,-8%,-20%,50µM*,32µM*
Cc1ccc(-c2c3c(nc4sc(C(N)=O)c(N)c24)CCCC3)o1,?,13%,-3%,-18%[57.1 µM],45µM*,32µM*
CC(=O)Nc1nc(C)c(-c2csc(Nc3cccc(C(C)=O)c3)n2)s1,-39%,-8%,nt,-29%,40µM*,-9%
c1nc(NC2CCNCC2)c2cc(-c3ccoc3)ccc2n1,nt,nt,nt,nt,-34%[0.501 µM],-12%
Cc1ccc(NP(=O)(c2ccc(N(C)C)cc2NC(=O)c2cccs2)N2CCOCC2)cc1Cl (stereo not drawn),-36%,-5%,-15%,?,79µM*,6%
Cc1ccc2nc(C3CCN(C(=O)c4ccco4)CC3)[nH]c2c1,?,51%,-2%,?,56µM*,10%
C/C(=N\Nc1nc(C)cc(C)n1)c1ccc(N2CCOCC2)cc1,-10%,34%,1%,-21%,-1%,6%
CCCCc1nnc(NC(=O)c2nc3nccc(C)n3n2)s1,nt,25%,-14%,-6%,?,-24%
COc1cc(/C=C2\SC(=S)N(N3CCOCC3)C2=O)ccc1O,-4%,136%,nt,-20%,20%[59 µM],2%
COC(=O)[C@]1(C)N[C@H](CN(C)C(C)=O)[C@@H]2C(=O)N(C)C(=O)[C@@H]21,nt,17%,1%,-22%,nt,nt
CN(C)c1ccc(NC(=O)Cn2cc3c(n2)CCCC3)cc1,40µM*,?,-13%,50µM*,28µM*,-7%
COC(=O)N/N=C/c1sc(N2CCCCC2)nc1-c1cccs1,?,16%,-5%,?,50µM*,22µM*
Cn1c(=O)c2sccc2n2c(CCCC(=O)NCc3ccco3)nnc12,-9%,29%,nt,-10%,24%,2%
Cc1ccc(C(C)C)cc1OCC(=O)Nc1ccc(N2CCCCC2)cc1,28µM*,?,-27%,?,16µM*,nt
CCN(CC)c1ccc(NC(=O)CCNS(=O)(=O)c2ccc3c(c2)CCC(=O)N3)c(C)c1,35µM*,?,nt,?,40µM*,15%
O=C(O)c1ccccc1Nc1cccc(OCc2ccc3ccccc3n2)c1,45µM*,-6%,?,?,11µM*,?
COc1ccc(NC(=O)/C(C#N)=C\c2ccc(Br)o2)cc1,?,-33%,nt,56µM*,nt,0%
COc1cc2c(cc1OC)/C(=C/C(=O)c1ccc([N+](=O)[O-])c(C)c1)NCC2,-30%,9%,nt,20µM*,-7%,-8%
Fc1ccccc1-c1nc2ncccc2o1,-2%,21%,8%,6%,nt,4%
O=C1NC(=O)/C(=C\c2ccc(Cl)cc2Cl)N1,nt,15%,nt,-15%,nt,nt
COc1ccc(C2Nc3ccccc3C(=O)N2c2ccc(Cl)cc2)cc1COc1ccc(NC(C)=O)cc1 (stereo not drawn),nt,19%[57 µM],nt,-24%[57.1 µM],nt,nt
O=C(NCc1ccccc1)C(c1cccnc1)N(C(=O)c1csnn1)c1ccccc1 (stereo not drawn),8%,-13%,nt,-14%,-2%,8%
CCSc1ncc(Cl)c(C(=O)Nc2ccc(S(=O)(=O)N3CCCCC3CC)cc2)n1 (stereo not drawn),-19%,18%,nt,-20%,-28%[59 µM],nt
COc1ccc(OCC(O)CN(CC(O)COc2ccc(OC)cc2)c2cccc(O)c2)cc1 (stereo not drawn),45µM*,-16%,nt,?,50µM*,5%
C=CCN=C1N[C@@H](c2ccccc2)C(C(=O)OC)=C(C)N1CC,8%,24%,1%,-16%,40µM*!,12%
